Data published in PubChem BioAssay (NCI).
Compounds without any hit were thinned out: in the full panel of roughly 79,000, 15% have a hit. Values without a mark were called inactive. Active and inactive are the calls of the source. Rule as the data show it: active = growth inhibition above about 70%; inactive = the rest.

Experiment: NCI Yeast Anticancer Drug Screen. Data for the rad50 strain (AID 155);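 also: 0% = growth of vehicle-only cultures of the same strain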
Conditions: S. cerevisiae rad50 strain growth inhibition; at 50.0 µM; hits give high values
Summary of the method: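 Inhibition values express reduced yeast growth in compound-treated cultures relative to vehicle-treated controls.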

Which growth inhibition does the source give for `Oc1cccnc1CN1CCCC1` here?
The growth inhibition was 1.15%.

For `O=C(NC(=S)N1CC=CCC1)c1ccccc1`, which growth inhibition is on record?
The growth inhibition was 13.5%.

For `C=CCC(OC(C)=O)c1ccc(C(C)C)cc1` (configuration not stated), which growth inhibition is on record?
The growth inhibition was 4%.

Which growth inhibition does the source give for `C=C(C)COc1ccc(C(C)(C)C)cc1` here?
Its growth inhibition is 18.1%.

For `C=C1CC2(OC1=O)C(=O)N(C)c1ccc(I)cc12` (configuration not stated), which growth inhibition is on record?
Its growth inhibition is 91.3% (active).

For `NC(=O)NCCO`, which growth inhibition is on record?
The growth inhibition was -17.5%.

Which growth inhibition does the source give for `Oc1cc(O)c2c(c1)O[C@H](c1ccc(O)c(O)c1)[C@@H](O)C2` here?
Its growth inhibition is 0.9%.

Which growth inhibition does the source give for `O=S(=O)(O)C(C(I)I)S(=O)(=O)O` here?
The growth inhibition was -0.15%.

With `BrCc1cccc(C[P+](c2ccccc2)(c2ccccc2)c2ccccc2)c1` as the molecule, how does the growth inhibition read?
Its growth inhibition is 66%.

With `Cc1ccc(C)c(CCO)c1` as the molecule, how does the growth inhibition read?
The growth inhibition was -22.1%.

Which growth inhibition does the source give for `Cc1[nH]nc(C(N)=O)c1[N+](=O)[O-]` here?
Its growth inhibition is -0.75%.

Which growth inhibition does the source give for `Clc1ccc(-c2noc(/C=C\c3ccccc3)n2)cc1` here?
The growth inhibition was 12.7%.

Which growth inhibition does the source give for `CCOC(=O)c1cc(C)[nH]c(=O)c1C#N` here?
The growth inhibition was -12.2%.

Which growth inhibition does the source give for `Cc1[nH]n(-c2ccccc2)c(=O)c1C=NC(=S)C(N)=S` here?
The growth inhibition was -24.4%.

For `COc1cc(C(=O)NC(=S)NCc2ccncc2)cc(OC)c1OC`, which growth inhibition is on record?
Its growth inhibition is 9.6%.

Which growth inhibition does the source give for `CCc1ccccc1C(=O)N(CC)CC` here?
Its growth inhibition is -14.8%.

Which growth inhibition does the source give for `CCOC(=O)Nc1nccs1` here?
Its growth inhibition is -13.7%.

Which growth inhibition does the source give for `CCOC(=O)c1c(C)[nH]c(C)c1C=O` here?
Its growth inhibition is 16.6%.

For `CC(C)c1ccc(C(=O)OCCCl)cc1`, which growth inhibition is on record?
The growth inhibition was 29.7%.

For `CCOC(=O)C1(N)CCCCC1`, which growth inhibition is on record?
The growth inhibition was 10.3%.

Which growth inhibition does the source give for `C=CCS(C)(=O)=O` here?
Its growth inhibition is -13.8%.

Which growth inhibition does the source give for `CN1C(=O)NC(c2ccc(Cl)cc2)(c2ccc(Cl)cc2)C1=O` here?
Its growth inhibition is 44.9%.

For `CC1(C)CC(=O)C=C(N)C1`, which growth inhibition is on record?
The growth inhibition was 7.35%.

For `CC(=O)C[n+]1ccc(C)cc1Sc1ccccc1C`, which growth inhibition is on record?
Its growth inhibition is 8.4%.

Which growth inhibition does the source give for `O=C1NCC2CCCC1C2` (configuration not stated) here?
Its growth inhibition is 6.5%.

Which growth inhibition does the source give for `Cc1cc(Cl)cc(Cc2cc(Cl)cc(C)c2O)c1O` here?
Its growth inhibition is 50.1%.

With `Cc1ccc(S(=O)(=O)CCCl)cc1` as the molecule, how does the growth inhibition read?
The growth inhibition was 6.8%.

With `CC(=O)c1cccc(N(C)S(=O)(=O)c2ccc(C)cc2)c1` as the molecule, how does the growth inhibition read?
Its growth inhibition is 47.6%.

Which growth inhibition does the source give for `C1CCc2onc(-c3noc4c3CCCCC4)c2CC1` here?
The growth inhibition was -9.45%.

Which growth inhibition does the source give for `CC(=O)OCC1OC(n2cnc3c(=S)nc(N)[nH]c32)C(OC(C)=O)C1OC(C)=O` (configuration not stated) here?
Its growth inhibition is 73% (active).

With `N#CCCN1C(=O)CCC1C(=O)O` (configuration not stated) as the molecule, how does the growth inhibition read?
Its growth inhibition is 7.75%.

For `C=CCOc1ccc(Cl)cc1Cl`, which growth inhibition is on record?
The growth inhibition was 1.65%.

With `Nc1c(O)c(S(=O)(=O)O)c(O)c2c1C(=O)c1ccccc1C2=O` as the molecule, how does the growth inhibition read?
Its growth inhibition is 27.4%.

Which growth inhibition does the source give for `Nc1cc2c(cc1Cl)C(=O)c1ccccc1C2=O` here?
Its growth inhibition is 32.4%.

Which growth inhibition does the source give for `CC(=O)c1cc(O)ccc1O` here?
Its growth inhibition is -6.45%.

For `CN(C)c1ccc(/C=C/C(=O)c2ccc(NC(N)=O)cc2)cc1`, which growth inhibition is on record?
The growth inhibition was -8.35%.

Which growth inhibition does the source give for `CCC(=O)Oc1ccc2ccccc2c1` here?
The growth inhibition was 49.4%.

Experiment: NCI Yeast Anticancer Drug Screen. Data for the mec2-1 strain (AID 157)
Conditions: S. cerevisiae mec2-1 strain, at 50.0 µM, hits give high values
Summary of the method: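 Growth inhibition is read against vehicle-treated controls after compound exposure of the mec2-1 yeast strain, which is defective in DNA damage repair or cell cycle control.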

Which growth inhibition does the source give for `Oc1cccnc1CN1CCCC1` here?
Its growth inhibition is -12.8%.

For `C=CCC(OC(C)=O)c1ccc(C(C)C)cc1` (configuration not stated), which growth inhibition is on record?
The growth inhibition was 0.9%.

With `C=C(C)COc1ccc(C(C)(C)C)cc1` as the molecule, how does the growth inhibition read?
Its growth inhibition is 16.7%.

Which growth inhibition does the source give for `C=C1CC2(OC1=O)C(=O)N(C)c1ccc(I)cc12` (configuration not stated) here?
The growth inhibition was 93.2% (active).

With `NC(=O)NCCO` as the molecule, how does the growth inhibition read?
Its growth inhibition is 4.1%.

For `Oc1cc(O)c2c(c1)O[C@H](c1ccc(O)c(O)c1)[C@@H](O)C2`, which growth inhibition is on record?
The growth inhibition was -17.9%.

With `O=S(=O)(O)C(C(I)I)S(=O)(=O)O` as the molecule, how does the growth inhibition read?
The growth inhibition was -19.8%.

Which growth inhibition does the source give for `BrCc1cccc(C[P+](c2ccccc2)(c2ccccc2)c2ccccc2)c1` here?
Its growth inhibition is 41.9%.

Which growth inhibition does the source give for `Cc1ccc(C)c(CCO)c1` here?
The growth inhibition was -38.5%.

Which growth inhibition does the source give for `Cc1[nH]nc(C(N)=O)c1[N+](=O)[O-]` here?
The growth inhibition was 4.95%.

For `Clc1ccc(-c2noc(/C=C\c3ccccc3)n2)cc1`, which growth inhibition is on record?
The growth inhibition was -20.1%.

For `CCOC(=O)c1cc(C)[nH]c(=O)c1C#N`, which growth inhibition is on record?
Its growth inhibition is -3.1%.

For `Cc1[nH]n(-c2ccccc2)c(=O)c1C=NC(=S)C(N)=S`, which growth inhibition is on record?
Its growth inhibition is -22.9%.

With `COc1cc(C(=O)NC(=S)NCc2ccncc2)cc(OC)c1OC` as the molecule, how does the growth inhibition read?
The growth inhibition was 4.75%.

Which growth inhibition does the source give for `CCc1ccccc1C(=O)N(CC)CC` here?
Its growth inhibition is 18.4%.

For `CCOC(=O)Nc1nccs1`, which growth inhibition is on record?
Its growth inhibition is 7.9%.

With `CCOC(=O)c1c(C)[nH]c(C)c1C=O` as the molecule, how does the growth inhibition read?
The growth inhibition was -0.05%.

For `CC(C)c1ccc(C(=O)OCCCl)cc1`, which growth inhibition is on record?
The growth inhibition was 9%.

For `CCOC(=O)C1(N)CCCCC1`, which growth inhibition is on record?
Its growth inhibition is 0.45%.

For `C=CCS(C)(=O)=O`, which growth inhibition is on record?
Its growth inhibition is -18.6%.

For `CN1C(=O)NC(c2ccc(Cl)cc2)(c2ccc(Cl)cc2)C1=O`, which growth inhibition is on record?
The growth inhibition was 11.1%.

Which growth inhibition does the source give for `CC1(C)CC(=O)C=C(N)C1` here?
Its growth inhibition is -16.5%.

With `CC(=O)C[n+]1ccc(C)cc1Sc1ccccc1C` as the molecule, how does the growth inhibition read?
The growth inhibition was -18.1%.

Which growth inhibition does the source give for `Cc1cc(Cl)cc(Cc2cc(Cl)cc(C)c2O)c1O` here?
Its growth inhibition is 24.1%.

With `Cc1ccc(S(=O)(=O)CCCl)cc1` as the molecule, how does the growth inhibition read?
The growth inhibition was -7.35%.

Which growth inhibition does the source give for `CC(=O)c1cccc(N(C)S(=O)(=O)c2ccc(C)cc2)c1` here?
Its growth inhibition is 7.1%.

With `C1CCc2onc(-c3noc4c3CCCCC4)c2CC1` as the molecule, how does the growth inhibition read?
The growth inhibition was -15.8%.

Which growth inhibition does the source give for `CC(=O)OCC1OC(n2cnc3c(=S)nc(N)[nH]c32)C(OC(C)=O)C1OC(C)=O` (configuration not stated) here?
Its growth inhibition is 42%.

For `N#CCCN1C(=O)CCC1C(=O)O` (configuration not stated), which growth inhibition is on record?
The growth inhibition was -11.2%.

With `C=CCOc1ccc(Cl)cc1Cl` as the molecule, how does the growth inhibition read?
Its growth inhibition is -4.4%.

With `Nc1c(O)c(S(=O)(=O)O)c(O)c2c1C(=O)c1ccccc1C2=O` as the molecule, how does the growth inhibition read?
Its growth inhibition is -2.7%.

For `Nc1cc2c(cc1Cl)C(=O)c1ccccc1C2=O`, which growth inhibition is on record?
The growth inhibition was 16.6%.

Which growth inhibition does the source give for `CC(=O)c1cc(O)ccc1O` here?
Its growth inhibition is -10.1%.

With `CN(C)c1ccc(/C=C/C(=O)c2ccc(NC(N)=O)cc2)cc1` as the molecule, how does the growth inhibition read?
Its growth inhibition is 1.9%.

For `CCC(=O)Oc1ccc2ccccc2c1`, which growth inhibition is on record?
Its growth inhibition is 32.8%.
